# Screens from PubChem.
# The list is not random: actives were taken first. Their share in the collection is about 1.3%.
# OPRM1-OPRD1 inv – inverse agonists of MOR-DOR heterodimerization, primary screen, cell-based, luminescence; Mu-type opioid receptor (Homo sapiens) + Delta-type opioid receptor (Homo sapiens), …; cell-based MOR-DOR heterodimer luminescence, inverse agonism; inhibition, % at 9.3 µM; 340,000 tested, 0.21% active; AID 504357, 2011; in the data active = inhibition above about 22%, passing the limit was not always enough;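 note: 0% = cells with DMSO and 100% = wells without cells with DMSO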
# HTR5A ag ctr – HTR5A agonists in luminescence cell assay, primary screen, counter-screen for OPRM1-OPRD1 heterodimer agonist project, full-deck HTS | 5-hydroxytryptamine receptor 5A (Homo sapiens), P47898 | cell-based | activation, % at 9.3 µM | 340,000 tested, 0.61% active | AID 504692, 2011; in the data active = activation mostly above about 9.5%, no sharp cut-off; inactive = mostly below about 7.6%;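 note: 0% = cells with vehicle only and 100% = reference agonist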
# Target sequence (P47898 whole entry, looked up): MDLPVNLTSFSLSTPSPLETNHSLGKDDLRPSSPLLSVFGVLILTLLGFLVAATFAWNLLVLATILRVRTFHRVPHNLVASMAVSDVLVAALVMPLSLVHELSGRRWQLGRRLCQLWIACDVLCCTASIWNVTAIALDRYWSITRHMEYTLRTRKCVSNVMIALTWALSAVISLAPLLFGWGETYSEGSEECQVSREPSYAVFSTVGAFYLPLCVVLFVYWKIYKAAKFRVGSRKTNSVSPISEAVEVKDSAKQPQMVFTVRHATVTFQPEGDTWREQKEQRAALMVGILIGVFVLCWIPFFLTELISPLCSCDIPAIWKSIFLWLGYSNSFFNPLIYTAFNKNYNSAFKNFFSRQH
# MOR-DOR ag-1 – agonists of OPRM1-OPRD1 heterodimerization, primary screen, cell-based, luminescence. Mu-type opioid receptor (Homo sapiens) + Delta-type opioid receptor (Homo sapiens), …. cells. activation, % at 9.3 µM. 340,000 tested, 0.3% active;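 note: 0% = vehicle-treated cells and 100% = reference agonist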
# HTR5A inv ctr – HTR5A inverse agonists in luminescence cell assay, primary screen, counter-screen for OPRM1-OPRD1 heterodimer inverse agonist project, full-deck HTS; AID 504634, 2011; 340,000 tested, 0.083% active; inhibition, % at 9.3 µM; HTR5A cell line, inverse agonism; 5-hydroxytryptamine receptor 5A (Homo sapiens), P47898; in the data active = inhibition mostly above about 23%, no sharp cut-off; inactive = mostly below about 18%;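 note: 0% = cells with DMSO and 100% = no-cell wells with DMSO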
# PvdQ inh – P. aeruginosa PvdQ acylase inhibitors, primary screen, biochemical, fluorescence, plate reader and imaging, single point | purified PvdQ acylase | inhibition, % at 10 µM | 340,000 tested, 0.063% active | AID 488965, 2010; in the data active = inhibition above about 30%, passing the limit was not always enough;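 note: 0% = vehicle neutral wells and 100% = reference inhibitor wells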
# CR mimetic SO – reduction of superoxide in aged yeast, primary screen, HTS; 330,000 tested, 0.18% active; AID 2690, 2010; S. cerevisiae aged cells, superoxide DHE fluorescence; hits give low values; superoxide response (% of plate mean), % at 10 µM;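 active = superoxide response under a set limit, about three screen SD below normal, cut at about 65% in these data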;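 note: yeast aged for seven days with compound at 30 °C before DHE staining; 100% = average MFI of all compound-treated wells on the plate with controls excluded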
# MOR-DOR ag-2 – OPRM1-OPRD1 heterodimerization promoters, counter-screen for HTR5A agonist project, cell-based, luminescence. activation, % at 9.3 µM. 800 tested, 13% active. U2OS counter-screen cells, complementation luminescence, 3 h. AID 504913, 2011. shares compounds with HTR5A ag ctr
# HTR5A ag confirm – HTR5A agonists, retest of hits, confirmation, cell-based, luminescence. 800 tested, 17% active. activation, % at 9.3 µM. HTR5A agonist cell assay. shares compounds with HTR5A ag ctr. AID 504915, 2011; in the data active = activation above about 17%;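 note: 0% = cells with vehicle only and 100% = full reference agonist response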
# Numbers without * were called inactive; x = no result given. Cut-off read from the data, not from the text of the source, unless noted: active = activation above about 18%; inactive = the rest.
SMILES,OPRM1-OPRD1 inv,HTR5A ag ctr,MOR-DOR ag-1,HTR5A inv ctr,PvdQ inh,CR mimetic SO,MOR-DOR ag-2,HTR5A ag confirm
Cc1nn(-c2ccc(Cl)cc2)c2sc(C(=O)N3CCN(c4ccccn4)CC3)cc12,14,22*,-3,-56,-15,92,1,-1
Cc1cc(OC(=O)c2ccccc2Cl)cc(=O)n1C,-7,16*,2,-3,-12,87,123*,-4
COc1ccccc1C(CNC(=O)c1cccc(S(=O)(=O)Nc2ccc(C)cc2)c1)N1CCCC1 (stereo unspecified),9,25*,-2,-93,-3,113,2,34*
O=C(/C=C/CCc1ccc2c(c1)OCO2)N1CCCCC1,14,7,-3,16,8,109,x,x
CCOc1ccccc1NC(=O)CSc1nnc(CCC(=O)Nc2ccccc2F)n1C,10,6,-2,-16,-4,97,x,x
O=C(COC(=O)[C@@H]1CCCN1S(=O)(=O)c1ccccc1F)NCc1ccc2c(c1)OCO2,12,17*,-3,-44,-2,90,1,5
CCOC(=O)c1ccccc1NC(=O)COC(=O)CCNS(=O)(=O)c1ccccc1,-12,0,3,-1,-11,96,x,x
O=C(NCc1ccco1)c1cc(C(=O)C2CC2)c[nH]1,8,17*,-2,-44,-6,98,0,6
COc1ccc(C)c2sc(N(CCN(C)C)C(=O)/C=C/c3cccs3)nc12,-36,16*,7,-66,4,106,10,18*
Cc1ccc(C)c(NC(=O)CN(C)S(=O)(=O)c2cccc3cccnc23)c1,5,1,-1,-4,-10,97,x,x
Cc1ccc(C(=O)O/N=C2\CCSc3ccc(C)cc32)cc1,-1,37*,0,-89,-12,99,2,1
Nc1ccc(-c2cnc(N)c(C(=O)c3cccnc3)n2)cn1,13,0,-2,1,-14,x,x,x
C/C(=N\NS(=O)(=O)c1ccc(C)c([N+](=O)[O-])c1)c1cc2ccccc2o1,14,27*,-3,-65,7,97,19*,-2
Cc1cccc2nnc(-c3ccccc3)n12,4,-1,-1,5,-12,x,x,x
Cc1ccc2sc(N(CCCN(C)C)C(=O)c3ccc(S(=O)(=O)N(C)C)cc3)nc2c1C,4,1,-1,-7,-9,106,x,x
COc1cccc(-c2sc3ccccc3c2-c2ccc(OCCN3CCCC3)cc2)c1,-53,16*,10,-54,-3,103,2,19*
CCOC(=O)c1cccnc1SCC(=O)N(CC)c1cccc(C)c1,5,3,-1,-9,-2,103,x,x
Cc1cccc(C)c1NC(=O)COc1ccccc1C(=O)Nc1ccc(Br)cn1,-76,8,14,-19,-2,115,x,x
CC(NC(=O)COC(=O)c1ccccc1F)C1CC2CCC1C2 (stereo unspecified),3,3,-1,-8,-3,104,x,x
CC(C)c1ccc(NC(=S)NC2CCCCCC2)cc1,-20,16*,4,-43,-4,86,27*,4
C/C(=N/NC(=O)CNc1ccc(C)cc1)c1ccc(Br)s1,-1,24*,0,-51,-17,94,1,38*
CCOc1ccc(S(=O)(=O)NN)cc1,17,14*,-3,-85,-15,102,-2,0
CCn1c(N2CCN(S(=O)(=O)c3ccc(Cl)cc3)CC2)nc2ccccc21,-20,16*,4,-41,-12,94,3,-1
CC1CC(C)(C)NC(=S)N1CCC(=O)N1CCc2ccccc2C1 (stereo unspecified),-7,15*,2,-33,1,111,2,-2
COC(=O)c1cn(C(=O)c2cccc(Br)c2)c2ccccc12,4,3,-1,-12,-9,101,x,x
SMILES,OPRM1-OPRD1 inv,HTR5A ag ctr,MOR-DOR ag-1,HTR5A inv ctr,PvdQ inh,CR mimetic SO,MOR-DOR ag-2,HTR5A ag confirm
CCCNC(=O)C(Cc1ccc(C(F)(F)F)cc1)NC(=O)c1ccc(C#N)cc1 (stereo unspecified),12,12,-2,-34,-1,97,x,x
Cc1cc(C)c(C#N)c(SCC(=O)Nc2cccc(S(=O)(=O)N3CCCC3)c2)n1,-77,15*,12,-45,-9,x,-4,-1
C/C(=N/NS(=O)(=O)c1ccc(C)cc1C)c1ccc2c(c1)OCO2,21,20*,-4,-48,0,100,-1,-11
Cc1ccc2cccc(OCC(=O)N(C)CC(=O)Nc3ccc(F)cc3)c2n1,19,16*,-5,-41,0,87,1,2
CC(=O)Nc1ccc(S(=O)(=O)N(C)CC(=O)OCC(=O)c2ccc3c(c2)NC(=O)CO3)cc1,1,-1,0,3,-13,96,x,x
CS(=O)(=O)c1cccc(-c2nnc(NC(=O)c3ccc(S(=O)(=O)N4CCCC4)cc3)o2)c1,0,5,0,7,-11,103,x,x
Cc1cc(/C=C(\C#N)C(=O)NCCc2c[nH]c3ccccc23)c(C)n1C,7,66*,-1,-172,6,89,-1,-5
Cc1[nH]c(=S)[nH]c(=O)c1CCOc1ccccc1,12,-4,-2,-2,8,108,x,x
COc1ccc(C(=O)Nc2cccnc2)cc1S(=O)(=O)N1CCOCC1,0,16*,0,-43,-9,99,1,1
O=C(Nc1nnc(SCc2ccc(Cl)cc2)s1)C1CCCO1 (stereo unspecified),9,21*,-2,-54,1,98,1,-1
CCOc1ccc(CNC(=O)NS(=O)(=O)c2ccc(OC)cc2)cc1,-5,15*,1,-50,-2,107,23*,4
CCOc1nc(CC(C)C)c2c(c1C#N)CC(C)(C)OC2,-23,16*,4,3,4,103,6,-1
